Data taken from PubChem BioAssay AID720519 (National Center for Advancing Translational Sciences (NCATS), 2013).
Records with an inconclusive call do not appear. Active and inactive are the calls of the source. Calls follow the shape of the dose curve; as a rule, active = well fitted activation curve with a large enough effect; inconclusive = small, poorly fitted or top-dose-only effect; inactive = flat fitted curve, though single readings scatter.

assay: qHTS for Inhibitors of Cell Surface uPA Generation: Confirmatory Assay for Cherry-picked Compounds; settings: cell surface uPA activity generation, qHTS confirmation; series mostly up to 115 µM; inhibition: at the top concentration; as to inhibition: 0% is about no effect
Summary of the method: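 RAW 264.7 cells at 4000/well, incubated overnight, then treated with compounds. After 24 h at 37 C, viability was read by ATPlite luminescence. An increase in signal indicates blocked uPA-dependent LF entry.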
Potency is read from the fitted curve at half-maximal effect.

inhibition, inactive:
CC(C)(C)OC(=O)N(Cc1ccccc1)Cc1ccccc1OCc1cccc(NC(=O)C2CC2)c1 -3%
Cc1cc(=O)[nH]c(=S)[nH]1 -1.76%
O=C(NNC(=O)C1CC(c2cccs2)=NO1)Nc1ccccc1 (centres undefined) -1.17%
CCOC(=O)Cn1c(=O)cc(C)c2cccc(C)c21 6.99%
O=C(O)c1cc(N=Nc2c(O)[nH]c3ccc([N+](=O)[O-])cc23)ccc1Cl -0.969%
O=C(N/C(=C\c1cccc([N+](=O)[O-])c1)C(=O)N1CCOCC1)c1ccc([N+](=O)[O-])cc1 -0.71%
Cc1cc2[nH]c(=O)c(=O)[nH]c2cc1S(=O)(=O)NC1CCC(C)CC1 (centres undefined) -1.26%
Cc1cccc(N2CCN(Cc3ccc(Br)o3)CC2)c1C 1.91%
CCCCCCCCCOC(=O)C1N2C(=O)[C@@H](NC(=O)COc3ccccc3)[C@H]2SC1(C)C (some centres undefined) -3.41%
CC1=CC(C)C(C[N+]2(C)CCCCC2)C(C)C1 (centres undefined) -2.55%
CC(C)OC(=O)c1ccc(N2CCN(c3ccccc3F)CC2)nc1 -2.84%
O=C1CCCc2ccccc2N1Cc1ccc(F)cc1 -2.34%
CCN1CCCCC(=N/O)/C(=N/O)CCCC1 2.88%
O=c1[nH]c2c(s1)C(c1ccc(O)cc1)C1C3CCC(C3)C1S2 (centres undefined) 4.53%
N#CCCN(C(=O)COC(=O)c1ccc2c(c1)NC(=O)CS2)c1ccc2c(c1)OCCO2 -2.38%
O=S(=O)(/N=C(/c1ccccc1)N1CCOCC1)c1ccc(F)cc1F -0.111%
COc1cccc(C2CC(c3ccc(C)cc3)n3ncnc3N2)c1 (centres undefined) 0.338%
C[C@]12CCC(O)CC1CCC1C2CC[C@]2(C)C(c3cc(C(F)(F)F)n[nH]3)CCC12 (some centres undefined) -3.84%
O=C(NCc1ccc(F)cc1)c1cc(S(=O)(=O)N2CCCCC2)ccc1N1CCOCC1 -1.49%
COc1ccc(Cc2nnc(NC(=O)Nc3ccc(F)cc3)s2)cc1 10.6%
Cn1nc(C(C)(C)C)c([N+](=O)[O-])c1C(=O)N1CCOCC1 -1.01%
CN(C)C(=O)NC(NC(=S)Nc1ccccc1)C(Cl)(Cl)Cl (centres undefined) -2.04%
COc1ccc(CC(=O)NNS(=O)(=O)c2ccccc2[N+](=O)[O-])cc1OC -1.54%
CCN(CC)S(=O)(=O)c1ccc(NC(=S)Nc2ccc(F)cc2)cc1 -2%
CC1(C(=O)OCC(=O)Nc2ccc(Cl)cn2)CC1(Cl)Cl (centres undefined) 5.87%
C=CCn1c(C)cc(C(=O)COC(=O)/C=C/c2cccc(OC)c2)c1C -2.92%
Cc1cc(C)nc(N2N=C(C(F)(F)F)CC2=O)n1 -2.08%
CCOc1ccc(-c2n[nH]c(=S)n2Cc2ccccc2)cc1 -0.435%
CCOC(=O)C1(CCOc2ccccc2)CCN(Cc2ccc(O)c(OC)c2)CC1 -3.27%
CSc1nc(-c2ccccc2)nc(C(Cl)Cl)n1 -3.76%
C[C@@H](C(=O)Nc1ccc2ccccc2c1)[C@@H]1C[C@@]1(C)[C@@H](NC(=O)c1cccnc1)c1ccccc1 -3.26%
CCOC(=O)[C@H]1[C@H]2COc3ccc(Br)cc3[C@@H]2N2C(=O)c3c(C)cc(C)cc3NC(=O)[C@@]12C 1.05%
O=C1c2ccccc2[C@@H]2C[C@H](NC34CC5CC(CC(C5)C3)C4)[C@@H](O)CCN12 -0.982%
CC(=O)NCCc1cnc[nH]1 -2.18%
Cc1cc(C)c(S(=O)(=O)N2CCCOC2CNC(=O)C(=O)NCc2cccs2)c(C)c1 (centres undefined) -0.442%
Cc1cccc(Nc2ccc(NCc3ccccc3)nn2)c1 -2.68%
CC(=O)c1ccc(NC(=O)CN2CCN(c3ccccc3)CC2)cc1 -2.52%
Cc1cc(N2C(=O)C(O)=C(C(=O)c3ccco3)C2c2ccc(Cl)cc2)no1 (centres undefined) -3.05%

Potency, active:
CCOC(=O)C1=C(C)NC(C)=C(C(=O)OCC)C1C(=O)OCC(=O)NCCc1ccccc1 9.27 µM
